In assay [1] the test system is TRPC4 beta (transient receptor potential cation channel C4), mouse. Put plainly: TRPC4 cation channel opening, retest – cell-based, Fluo4 calcium, HEK293 TRPC4beta/mu-opioid, duplicates, 10 µM, confirmation (AID 2426).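 On activation: percent rise of integrated ratio over buffer wells lacking compound which define 0%.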 Particulars: Fluo4 calcium fluorescence, at 10 µM; hits give high values.
The subject of assay [2] is transient receptor potential cation channel C4 beta (TRPC4), mouse. Put plainly: TRPC4 cation channel opening, second retest – cell-based, second round, Fluo4, HEK293 TRPC4beta/mu-opioid, 1 µM, confirmation (AID 2461;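 active means primary screen active and over 50% activation in each of two duplicate runs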). Particulars: Fluo4 calcium fluorescence, at 1 µM; hits give high values.
The test system of assay [3] is TRPC4 (transient receptor potential cation channel C4 beta), mouse. Put plainly: potentiation of DAMGO EC20 TRPC4 response – cell-based, second round, Fluo-4, HEK293 TRPC4beta/mu-opioid, 1 µM, confirmation (AID 2554;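 active means primary screen hit whose fluorescence ratio, in both repeats, exceeds the weak agonist control mean by 3 SD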). Particulars: DAMGO EC20, Fluo-4 calcium flux, at 1 µM; hits give high values.
Assay [4] relates to TRPC4 beta (transient receptor potential cation channel C4), mouse. Description: potentiation of DAMGO EC20 TRPC4 response – cell-based, Fluo-4, HEK293 TRPC4beta/mu-opioid, confirmation (AID 2555;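 active means primary screen hit whose calcium fluorescence ratio, in both repeats, exceeds the weak agonist control mean by 3 SD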). Particulars: DAMGO EC20, Fluo-4 calcium flux, at 10 µM; hits give high values. (A change in cytosolic calcium serves as a functional read-out for many receptors and channels.)
The target of assay [5] is Short transient receptor potential channel 4 (Mus musculus) (UniProt Q9QUQ5). Put plainly: blockers of DAMGO-evoked TRPC4 calcium flux – cell-based, Fluo4, HEK293 TRPC4beta/mu-opioid, confirmation (AID 2636;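 active means calcium signal cut by more than 3 SD below the full-agonist control yet still positive, in both repeats and the earlier primary screen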). Particulars: at 10 µM; hits give high values.
Assay [6] shares this target. Description: blockers of DAMGO-evoked TRPC4 calcium flux – cell-based, second round, Fluo4, HEK293 TRPC4beta/mu-opioid, 1 µM, confirmation (AID 2637;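 active means calcium signal ratio cut to more than 3 SD under the fully stimulated control mean yet still positive, in both repeats and the primary screen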;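 on inhibition: percent of integrated ratio relative to wells lacking test compound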). Particulars: at 1 µM; hits give high values.
The target is the same in assay [7]. Description: potentiation of DAMGO-evoked TRPC4 calcium signal – cell-based, HEK293 TRPC4/mu-opioid, Fluo-4 calcium, EC20 DAMGO, dose response (AID 434941;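 active means earlier screen potentiator hit that boosts the TRPC4 ion channel at some dose, with a dose response; inactive means no potentiation, no dose response, or not a prior hit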;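 further: calcium entry triggered by an EC20 dose of DAMGO at the co-expressed mu-opioid receptor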).
Assay [8] has the same target. Put plainly: block of DAMGO-driven TRPC4 calcium entry – cell-based, HEK293 TRPC4/mu-opioid, Fluo-4 calcium, dose response (AID 434942;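 active means primary screen inhibitor hit that blocks the TRPC4 channel at some tested dose, yielding a dose curve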).
In assay [9] the target is Short transient receptor potential channel 6 (Mus musculus) (UniProt Q61143). Put plainly: TRPC6 blockade by TRPC4 inhibitor hits – cell-based, HEK293, membrane potential dye, duplicate, selectivity assay for TRPC4 inhibitor project, confirmation (AID 434948;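 active means active in primary screen and both duplicates, each dropping signal beyond three positive-control SD with fluorescence still positive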). Particulars: HEK293 TRPC6, membrane potential dye fluorescence, at 10 µM, stimulated with maximal-effect acetylcholine; hits give high values.

The target is the same in assay [10]. Put plainly: TRPC6 opening by TRPC4 activator hits – cell-based, HEK293, membrane potential dye, duplicate, selectivity assay for TRPC4 activator project, confirmation (AID 434950;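 active means membrane potential signal rise above negative control mean plus 3 SD in both duplicates, also active in the earlier TRPC4 screen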;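 on activation: 0% = buffer only wells and 100% = acetylcholine maximal-effect wells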). Particulars: HEK293 TRPC6, membrane potential fluorescence, at 10 µM; activation: hits give high values; outcome: activation.
The target is the same in assay [11]. Put plainly: positive modulators of mouse TRPC6 channel – HEK293 cells, membrane potential dye, duplicate, selectivity assay for TRPC4 potentiator project, confirmation (AID 434952;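 active means compound raising the membrane signal above positive-control mean plus 3 SD in both repeats, and a primary screen hit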). Particulars: HEK293 TRPC6, membrane potential dye fluorescence, at 10 µM, maximal acetylcholine added after compound; hits give high values.
Assay [12] deals with Short transient receptor potential channel 4 (Mus musculus) (UniProt Q9QUQ5). Description: calcium flux activators in TRPC4/5HT1a cells, counter-screen for TRPC4 activator project, cell-based, second counter screen, HEK293 TRPC4/5HT1a, Fluo-4 (AID 434977;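 active means calcium signal rise above buffer-control mean plus 5 SD in both duplicates, and also a hit in the primary screen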;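 on activation: plate controls were assay buffer for no effect and maximal serotonin response for full effect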). Particulars: Fluo-4 calcium flux, at 10 µM; hits give high values.
Assay [13] in a line: serotonin-gated TRPC4 signal block – cell-based, second counter screen, HEK293 TRPC4/5HT1a, Fluo-4, counter-screen for TRPC4 inhibitor project, confirmation (AID 434978;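 active means primary screen active whose calcium signal fell more than 3 SD beyond the full-serotonin control mean in both duplicate plates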;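 on outcome: serotonin given first at submaximal then at maximal dose after compound preincubation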). Particulars: Fluo-4 calcium flux, at 10 µM, serotonin added to trigger calcium flux; hits give high values.
Assay [14] relates to TRPC4 (mouse), co-expressed with 5HT1a in HEK293. Description: enhancement of serotonin-evoked TRPC4 response – cell-based, second counter screen, HEK293 TRPC4/5HT1a, Fluo-4, counter-screen for TRPC4 potentiator project, confirmation (AID 434979;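 active means signal rise over 3 SD above mean of control wells given weak agonist, in both repeats and first screen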). Particulars: Fluo-4 calcium flux, at 10 µM, serotonin added at its EC20 dose; hits give high values. For orientation: A counterscreen serves to expose hits that act by an unwanted route or on another target.

A short description of assay [15]: nonspecific calcium rise without TRPC4 – cell-based, HEK293 mu-opioid receptor line, counter-screen for TRPC4 activator project, confirmation (AID 449723;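 active means hit in primary screen, with calcium signal over 5 SD above buffer well mean in both duplicates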;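 further: counter screen cells carry the mu-opioid receptor alone and lack TRPC4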). Particulars: HEK293 mu-opioid cells, Fluo-4 calcium fluorescence, at 10 µM; hits give high values.
Assay [16] in a line: nonspecific potentiation of DAMGO calcium response – cell-based, HEK293 mu-opioid receptor line, counter-screen for TRPC4 allosteric potentiator project, confirmation (AID 449724;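 active means calcium signal rise more than 3 SD above the low-dose agonist control mean, in both duplicate plates and the primary screen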;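 further: HEK293 cells carrying mu-opioid receptor only with no TRPC4 channel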). Particulars: HEK293 mu-opioid receptor cells, Fluo-4 calcium flux, at 10 µM, compound added before EC20 DAMGO stimulus; hits give high values.
A short description of assay [17]: nonspecific flux increase, KCNQ1-free cells – parental CHO cells, counter-screen for KCNQ1 potentiator project (AID 493006;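 active means duplicate-averaged activation above buffer control mean plus 5 SD of those controls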;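 on activation: fluorescence ratio of max minus min over baseline after K+ and Tl+ depolarization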). Particulars: parental CHO-K1 cells, FluxOR thallium flux, at 10 µM; hits give high values.
For assay [18], the target named is Potassium voltage-gated channel subfamily KQT member 1 (Homo sapiens) (UniProt P51787). Description: enhancement of KCNQ1 channel thallium flux – FluxOR thallium flux, CHO cells, duplicates, confirmation (AID 493007;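 active means potentiation averaged over duplicate wells exceeding buffer-only control mean by more than 3 SD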;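 further: 0% = buffer-only wells and 100% = R-L3 activator control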). Particulars: KCNQ1 cell line, FluxOR thallium flux fluorescence, at 10 µM; hits give high values, % of reference activator effect, buffer zero.
The target of assay [19] is Potassium voltage-gated channel subfamily KQT member 2 (Rattus norvegicus) (UniProt O88943). Put plainly: KCNQ2 thallium flux enhancement – KCNQ2-CHO-K1 cells, selectivity assay for KCNQ1 potentiator project (AID 493009;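 active means mean duplicate potentiation above the buffer control mean plus 5 SD of buffer wells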;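 further: assay conditions were tuned for KCNQ1 rather than KCNQ2 modulators; signal is max minus min fluorescence divided by baseline after thallium stimulus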). Particulars: FluxOR thallium flux fluorescence, at 10 µM; hits give high values, scaled: buffer 0, activator control 100.
Assay [20] deals with Potassium voltage-gated channel subfamily KQT member 1 (Homo sapiens) (UniProt P51787). Description: KCNQ1 activators by electrophysiology – IonWorks patch clamp, KCNQ1-CHO cells, orthogonal assay for KCNQ1 potentiator project, confirmation (AID 493184;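 active means current rise at least 3 SD above the untreated control mean in each of two repeat wells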). Particulars: automated patch clamp current, at 10 µM; hits give high values. Background: In patch-clamp work, channel activity is measured electrically.

For part of these data: Measured potencies and affinities stand elsewhere. The source made the active and inactive calls.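 How the source made its calls, unless noted: active means fluorescence ratio normalized to control raised more than 50% in primary screen plus both repeat runs; inactive means the rest.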

As a reminder, the inhibition is the change of the read-out against control, counted positive when it falls.

Chain of Short transient receptor potential channel 4 (Mus musculus) (Q9QUQ5 whole entry, looked up): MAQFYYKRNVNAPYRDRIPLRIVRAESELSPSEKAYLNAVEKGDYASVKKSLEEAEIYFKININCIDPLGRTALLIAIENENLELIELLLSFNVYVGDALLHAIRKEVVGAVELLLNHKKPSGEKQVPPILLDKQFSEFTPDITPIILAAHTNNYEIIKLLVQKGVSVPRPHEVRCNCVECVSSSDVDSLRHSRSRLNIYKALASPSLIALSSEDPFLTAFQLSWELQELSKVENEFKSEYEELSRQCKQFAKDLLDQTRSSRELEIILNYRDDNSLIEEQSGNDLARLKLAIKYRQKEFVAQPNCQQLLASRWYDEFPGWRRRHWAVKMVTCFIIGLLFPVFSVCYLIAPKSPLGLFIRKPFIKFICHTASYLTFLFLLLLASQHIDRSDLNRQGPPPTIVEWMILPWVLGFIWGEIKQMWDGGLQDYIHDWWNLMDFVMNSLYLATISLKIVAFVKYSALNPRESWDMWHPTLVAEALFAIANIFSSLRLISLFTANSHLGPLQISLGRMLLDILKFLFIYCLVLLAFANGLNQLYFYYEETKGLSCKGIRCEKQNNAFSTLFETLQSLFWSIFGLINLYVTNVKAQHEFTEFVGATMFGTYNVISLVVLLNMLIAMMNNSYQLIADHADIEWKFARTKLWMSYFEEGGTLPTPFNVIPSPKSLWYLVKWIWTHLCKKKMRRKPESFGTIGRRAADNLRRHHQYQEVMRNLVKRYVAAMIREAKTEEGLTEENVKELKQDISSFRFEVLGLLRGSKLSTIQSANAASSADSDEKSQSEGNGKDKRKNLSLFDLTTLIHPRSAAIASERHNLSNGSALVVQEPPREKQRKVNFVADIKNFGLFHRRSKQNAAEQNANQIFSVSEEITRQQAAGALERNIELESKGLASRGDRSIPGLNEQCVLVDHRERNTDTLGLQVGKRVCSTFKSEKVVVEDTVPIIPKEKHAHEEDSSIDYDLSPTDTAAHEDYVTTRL
Chain of Potassium voltage-gated channel subfamily KQT member 1 (Homo sapiens) (P51787 whole entry, looked up): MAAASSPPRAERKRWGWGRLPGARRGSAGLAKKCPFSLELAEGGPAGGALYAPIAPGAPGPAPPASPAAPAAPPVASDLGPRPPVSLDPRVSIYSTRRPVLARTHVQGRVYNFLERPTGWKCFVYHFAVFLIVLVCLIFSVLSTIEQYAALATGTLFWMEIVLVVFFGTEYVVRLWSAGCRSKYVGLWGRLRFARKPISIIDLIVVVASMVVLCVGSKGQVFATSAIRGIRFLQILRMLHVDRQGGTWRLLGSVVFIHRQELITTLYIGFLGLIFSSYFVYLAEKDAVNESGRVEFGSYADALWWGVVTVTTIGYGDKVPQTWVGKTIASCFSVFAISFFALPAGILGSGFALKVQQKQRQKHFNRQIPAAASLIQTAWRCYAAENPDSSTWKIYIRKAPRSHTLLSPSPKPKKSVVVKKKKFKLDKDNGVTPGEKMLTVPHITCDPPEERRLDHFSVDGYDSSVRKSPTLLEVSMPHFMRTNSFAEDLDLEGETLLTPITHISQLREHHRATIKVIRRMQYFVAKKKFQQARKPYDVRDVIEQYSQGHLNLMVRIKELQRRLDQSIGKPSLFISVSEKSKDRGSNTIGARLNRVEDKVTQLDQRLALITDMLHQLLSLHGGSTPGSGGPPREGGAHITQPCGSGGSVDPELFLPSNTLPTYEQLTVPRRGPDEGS
Chain of Short transient receptor potential channel 6 (Mus musculus) (Q61143 whole entry, looked up): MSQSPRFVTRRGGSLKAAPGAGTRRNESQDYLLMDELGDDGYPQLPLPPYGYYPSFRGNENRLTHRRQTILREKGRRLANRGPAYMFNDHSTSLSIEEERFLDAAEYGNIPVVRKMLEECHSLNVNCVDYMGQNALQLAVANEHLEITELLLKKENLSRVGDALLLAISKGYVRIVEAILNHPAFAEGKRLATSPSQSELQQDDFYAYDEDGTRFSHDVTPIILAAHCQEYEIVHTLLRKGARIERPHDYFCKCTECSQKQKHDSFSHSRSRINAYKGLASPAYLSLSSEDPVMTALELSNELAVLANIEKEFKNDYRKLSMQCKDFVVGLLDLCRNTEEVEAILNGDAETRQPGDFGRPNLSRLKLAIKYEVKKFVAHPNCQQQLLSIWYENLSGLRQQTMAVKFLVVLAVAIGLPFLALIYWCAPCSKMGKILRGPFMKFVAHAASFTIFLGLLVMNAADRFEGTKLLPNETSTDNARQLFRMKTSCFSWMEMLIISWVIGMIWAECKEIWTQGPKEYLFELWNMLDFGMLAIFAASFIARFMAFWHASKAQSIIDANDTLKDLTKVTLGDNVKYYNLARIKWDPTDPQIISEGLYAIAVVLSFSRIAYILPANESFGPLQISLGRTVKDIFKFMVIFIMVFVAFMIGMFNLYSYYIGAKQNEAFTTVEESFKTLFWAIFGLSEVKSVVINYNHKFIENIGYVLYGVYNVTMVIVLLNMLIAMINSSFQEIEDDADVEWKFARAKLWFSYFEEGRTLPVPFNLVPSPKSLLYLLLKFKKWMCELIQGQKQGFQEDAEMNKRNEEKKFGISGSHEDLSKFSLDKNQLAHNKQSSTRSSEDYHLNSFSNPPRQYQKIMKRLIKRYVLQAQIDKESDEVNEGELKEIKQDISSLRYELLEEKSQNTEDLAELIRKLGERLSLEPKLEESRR
Chain of Potassium voltage-gated channel subfamily KQT member 2 (Rattus norvegicus) (O88943 whole entry, looked up): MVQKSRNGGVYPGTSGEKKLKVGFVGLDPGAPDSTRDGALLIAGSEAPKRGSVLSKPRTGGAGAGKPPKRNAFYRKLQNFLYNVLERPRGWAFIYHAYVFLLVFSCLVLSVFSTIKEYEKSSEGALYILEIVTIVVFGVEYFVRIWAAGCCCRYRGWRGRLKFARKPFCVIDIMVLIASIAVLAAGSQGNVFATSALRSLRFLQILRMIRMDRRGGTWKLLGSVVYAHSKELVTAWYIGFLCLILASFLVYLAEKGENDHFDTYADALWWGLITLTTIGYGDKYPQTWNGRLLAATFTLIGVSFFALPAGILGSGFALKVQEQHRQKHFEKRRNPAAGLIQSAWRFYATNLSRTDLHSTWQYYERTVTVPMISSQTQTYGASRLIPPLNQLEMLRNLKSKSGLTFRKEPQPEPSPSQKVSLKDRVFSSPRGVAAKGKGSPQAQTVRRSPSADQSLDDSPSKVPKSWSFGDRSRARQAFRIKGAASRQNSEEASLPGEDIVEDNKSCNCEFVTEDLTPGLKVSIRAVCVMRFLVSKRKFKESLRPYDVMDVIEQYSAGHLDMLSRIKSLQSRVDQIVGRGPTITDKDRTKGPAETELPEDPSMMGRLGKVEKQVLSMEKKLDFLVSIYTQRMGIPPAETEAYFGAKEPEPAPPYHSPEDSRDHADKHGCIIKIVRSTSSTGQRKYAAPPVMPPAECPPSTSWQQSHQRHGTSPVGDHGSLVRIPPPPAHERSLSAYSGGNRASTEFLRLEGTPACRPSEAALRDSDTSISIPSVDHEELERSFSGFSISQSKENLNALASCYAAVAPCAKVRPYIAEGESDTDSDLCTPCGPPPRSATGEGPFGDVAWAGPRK

Consider `CC(C)(C)c1ccc(C(=O)NC(=S)NNC(=O)c2cccs2)cc1`, for which the activation is 226% (active) in [1], 199% (active) in [12], 84.8% (active) in assay [15] and 136% (active) in assay [17]. For the same compound, the result in assay [2], in [3], in assay [4], in assay [5], in assay [6] and in [7] was inactive. In addition, the result in assay [8], in [9], in assay [10], in [11], in assay [13] and in assay [14] was inactive. The outcome in [16] and in assay [20] was inactive. Also, the potentiation was 97% (active) in assay [18] and 188% (active) in assay [19].
Consider `CC(C)(C)c1cc(CCC(=O)NNC(=S)NC(=O)c2ccccc2)cc(C(C)(C)C)c1O`, for which the activation in [1] was 150% (active); in [12] it was 92% (active); in [15], 41.2% (active); in assay [17], 188% (active). Also, the result in [2], in assay [3], in assay [4], in assay [5], in assay [6] and in assay [7] was inactive. In addition, the outcome in assay [8], in [9], in assay [10], in assay [11], in assay [13] and in assay [14] was inactive. The result in assay [16] and in assay [20] was inactive. In addition, the potentiation in assay [18] was 61% (active); in [19], 185% (active).
For `CN(C)C(CNC(=O)C1CCN(S(=O)(=O)c2cccc(C(F)(F)F)c2)CC1)c1ccccc1` (stereo not given), the outcome in assay [1], in assay [2], in assay [3], in assay [4], in [5] and in assay [7] was inactive. The call in assay [9], in assay [10], in assay [11], in assay [12], in assay [13] and in [14] was inactive. The result in assay [15] and in assay [16] was inactive. For the same compound, the inhibition in assay [6] was 85% (active).
`Cc1ccc(OCC(=O)NNC(=S)NC(=O)C(C)(C)C)c(Br)c1`: the activation was 120% (active) in [1], 24% (active) in [10], 90.9% (active) in assay [12] and 19.6% (active) in assay [15]. Also, the outcome in assay [2], in [3], in assay [4], in assay [5], in assay [6] and in assay [7] was inactive. Besides, the outcome in assay [8], in assay [9], in assay [11], in [13], in assay [14] and in assay [16] was inactive. The outcome in [17] and in assay [20] was inactive. For the same compound, the potentiation in [18] is 73% (active); in [19] it was 158% (active).
As to `OC(CNC1CCCc2ccccc21)COc1c(Cl)cccc1Cl` (stereo not given), the activation is 86% (active) in [1], 101% (active) in [10], 9.49% (active) in assay [12] and 14.8% (active) in assay [15]. The result in assay [2], in assay [3], in assay [4], in assay [5], in assay [7] and in [9] was inactive. Also, the outcome in assay [11], in [14] and in assay [16] was inactive. Moreover, the inhibition was 52% (active) in [6] and 35.9% (active) in [13].
On to `Cc1ccc(C2(O)CN(c3ccccc3)C3=[N+]2CCS3)cc1` (stereo not given), for which the outcome in assay [1], in assay [2], in assay [3], in assay [4], in [7] and in [9] was inactive. For the same compound, the outcome in assay [11], in assay [12], in assay [13], in assay [14], in [15] and in assay [16] was inactive. Moreover, the values for the inhibition in [5] and in assay [6] were 97% (active) and 79% (active), respectively. The activation in assay [10] was 48% (active).

For the origin of these results see PubChem BioAssay.
